From PubChem BioAssay (Tox21)
Records with an inconclusive call do not appear. Calls of active or inactive are those of the source. Unless noted, calls come from the whole dose curve; as a rule, active = well fitted curve in the direction sought with a large enough effect in the repeat runs; inconclusive = weak or mixed curves; inactive = no such curve, though single readings can be large; an effect the other way counts as inactive or inconclusive. Non-standard residues stand in square brackets, D forms with d. Residues, ends and D or L forms follow the SMILES beside them. *: point of attachment. Sta = CC(C)C[C@H](N)[C@@H](O)CC(=O)O; Isovaleryl = CC(C)CC(=O)*

What was measured:
[1] = qHTS assay for small molecule agonists of the p53 signaling pathway (AID 651631; calls by dose curve; note: nearly all actives have a fitted effect of over 15% in size)
In short: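 Readout was fluorescence from the LiveBLAzer FRET substrate, applied for 2 h at room temperature after 16 h compound exposure at 37 °C. Cells were the p53RE-bla HCT-116 line, with beta-lactamase driven by p53 response elements.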

[2] = qHTS assay for small molecules that induce genotoxicity in human embryonic kidney cells expressing luciferase-tagged ATAD5 (AID 651632); note: nearly all actives have a fitted effect of over 15% in size
In short: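 HEK293T cells carrying a luciferase reporter tagged to ATAD5 were exposed to compound or DMSO vehicle for 16 hr at 37C, 5% CO2. Amplite was added, and after 30 min at room temperature luciferase activity was read as a marker of ATAD5 induction.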

[3] = qHTS assay for small molecules that induce genotoxicity in human embryonic kidney cells expressing luciferase-tagged ATAD5 - cell viability (AID 651634; calls by dose curve; note: nearly all actives have a fitted effect of over 25% in size)
In short: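 HEK293T cells expressing luciferase-tagged ATAD5 were exposed to compound or DMSO for 15.5 hr at 37C, 5% CO2. Viability was then read as live-cell protease activity by CellTiter-Fluor fluorescence after 30 min at 37C.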

[4] = qHTS assay for small molecule disruptors of the mitochondrial membrane potential - cell viability (AID 720634; calls by dose curve;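 note: human HepG2 liver cancer cells; series mostly up to about 83 µM; nearly all actives have a fitted effect of over 20% in size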)
In short: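 HepG2 cells seeded overnight at 37 C, then exposed to compound or DMSO for 1 hr at 37 C, 5% CO2. m-MPI dye added, then CellTiter-Glo for 30 min at room temperature; viability read as ATP luminescence.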

[5] = qHTS assay to test for compound auto fluorescence at 590 nm (red) in HepG2 cells (AID 720674)
In short: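 Rose Bengal sodium served as the red fluorophore standard. HepG2 monolayers (overnight attachment, MEM with 10% FBS) were exposed to test compounds for 1 hr at 37 C and read at Ex 540/Em 590 nm.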

[6] = qHTS assay to test for compound auto fluorescence at 535 nm (green) in HepG2 cells (AID 720675)
[7] = qHTS assay to test for compound auto fluorescence at 460 nm (blue) in HEK293 cells (AID 720678)
In short: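 Auto fluorescence in the blue band was quantified as triamterene equivalency. HEK293 cells were seeded at 2,000/well, dosed after a 4-5 hr attachment, and kept overnight at 37C before the 405/460 nm reading.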

[8] = qHTS assay to test for compound auto fluorescence at 590 nm (red) in HEK293 cells (AID 720679)
In short: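 Autofluorescence equivalency to Rose Bengal sodium, 540/590nm, in HEK293 cells exposed overnight to 23 nL compound per well.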

[9] = qHTS assay to test for compound auto fluorescence at 535 nm (green) in HEK293 cells (AID 720680)
[10] = qHTS assay to test for compound auto fluorescence at 460 nm (blue) in HEK293 cell free culture (AID 720681)
In short: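 Test compounds were pinned into cell-free culture medium (DMEM with 10% FBS) and fluorescence was read directly at Ex/Em 405/460 nm. Signals were expressed as fluorescence equivalents of triamterene, with DMSO vehicle as control.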

[11] = qHTS assay to test for compound auto fluorescence at 535 nm (green) in HEK293 cell free culture (AID 720682)
In short: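 Compounds were pin-transferred into cell-free DMEM with 10% FBS, and green fluorescence was read at excitation 485 nm and emission 535 nm. Intensities were expressed as fluorescein-equivalent values.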

[12] = qHTS assay to test for compound auto fluorescence at 590 nm (red) in HEK293 cell free culture (AID 720683)
In short: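 Tox21 10K library compounds were pinned into cell-free DMEM with 10% FBS and fluorescence was read at excitation 540 nm. Activity is expressed as Rose Bengal sodium equivalency.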

[13] = qHTS assay to test for compound auto fluorescence at 590 nm (red) in HepG2 cell free culture (AID 720684)
In short: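 Measured in medium alone (MEM containing 10% FBS) following pintool addition of compound; emission at 590 nm with 540 nm excitation, referenced to Rose Bengal sodium.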

[14] = qHTS assay to test for compound auto fluorescence at 460 nm (blue) in HepG2 cell free culture (AID 720685)
In short: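 Compound (23 nL) or DMSO pinned into cell-free MEM with 10% FBS; blue fluorescence read at 405/460 nm excitation/emission, expressed as auto-fluorescence equivalency to triamterene.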

[15] = qHTS assay to test for compound auto fluorescence at 535 nm (green) in HepG2 cell free culture (AID 720686)
[16] = qHTS assay to test for compound auto fluorescence at 460 nm (blue) in HepG2 cells (AID 720687)
In short: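 Cells (2,000/well in MEM with 10% FBS) attached overnight at 37 C, then were exposed to compound or DMSO for 1 hr at 37 C, 5% CO2. Fluorescence read at Ex/Em 405/460 nm, expressed as triamterene-equivalent signal.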

[17] = target: Glucocorticoid receptor (Homo sapiens) (UniProt P04150); assay: qHTS assay to identify small molecule agonists of the glucocorticoid receptor (GR) signaling pathway (AID 720691; active = well fitted activation curve with a large enough effect in the signal ratio in the repeat runs, not every such curve was filed as active; the % refers to the signal ratio)
Sequence of Glucocorticoid receptor (Homo sapiens) (P04150 whole entry, looked up): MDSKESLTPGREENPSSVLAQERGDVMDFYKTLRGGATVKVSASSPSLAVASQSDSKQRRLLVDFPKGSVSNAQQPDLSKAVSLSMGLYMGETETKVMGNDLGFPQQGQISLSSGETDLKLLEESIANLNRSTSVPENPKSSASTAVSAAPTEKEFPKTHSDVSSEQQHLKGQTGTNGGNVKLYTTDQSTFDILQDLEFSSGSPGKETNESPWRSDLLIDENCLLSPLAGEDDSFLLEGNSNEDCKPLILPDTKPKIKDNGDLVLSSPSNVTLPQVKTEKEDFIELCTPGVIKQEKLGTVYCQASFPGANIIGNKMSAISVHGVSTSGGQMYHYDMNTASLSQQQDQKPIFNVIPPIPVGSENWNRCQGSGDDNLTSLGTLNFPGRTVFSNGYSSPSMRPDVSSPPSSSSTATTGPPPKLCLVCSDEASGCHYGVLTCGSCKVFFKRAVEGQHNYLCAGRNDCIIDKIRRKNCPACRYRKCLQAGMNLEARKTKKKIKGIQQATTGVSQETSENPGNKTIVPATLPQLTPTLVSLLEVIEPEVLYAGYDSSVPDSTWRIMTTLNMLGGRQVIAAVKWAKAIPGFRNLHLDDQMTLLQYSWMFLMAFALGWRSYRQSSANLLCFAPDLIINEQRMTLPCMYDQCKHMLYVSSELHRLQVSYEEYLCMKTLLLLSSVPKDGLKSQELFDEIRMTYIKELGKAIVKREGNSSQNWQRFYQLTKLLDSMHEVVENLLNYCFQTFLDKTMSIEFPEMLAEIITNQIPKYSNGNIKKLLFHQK
In short: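 GR-bla HeLa cells (beta-lactamase reporter under glucocorticoid response element) were plated 4 h at 37 C/5% CO2, given compounds in DMSO, and incubated 18 h at 37 C. LiveBLAzer B/G FRET substrate was added for 2 h at room temperature, then fluorescence intensity read.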

[18] = qHTS assay for small molecule disruptors of the mitochondrial membrane potential (AID 720635)
In short: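 HepG2 cells (2,000/well) attached overnight at 37C, then took compound for 1 hr at 37C, 5% CO2. Mito-MPS dye was added for 30 min; fluorescence was read at 490/535 nm (monomers) and 540/590 nm (aggregates).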

[19] = qHTS assay for small molecule agonists of the p53 signaling pathway - cell viability (AID 651633; calls by dose curve; note: series mostly up to about 83 µM; nearly all actives have a fitted effect of over 30% in size)
In short: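 p53RE-bla cells, seeded at 4,000 per well and rested 5 h at 37 C/5% CO2, received compounds in DMSO for 16 h at 37 C. CellTiter-Glo was then added, and luminescence was read after 30 min at room temperature to gauge cytotoxicity.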

[20] = target: Glucocorticoid receptor (Homo sapiens) (UniProt P04150); assay: qHTS assay to identify small molecule antagonists of the glucocorticoid receptor (GR) signaling pathway (AID 720692; active = well fitted inhibition curve with a large enough effect in the signal ratio in the repeat runs, not every such curve was filed as active; the % refers to the signal ratio)
In short: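 GR-bla HeLa cells (beta-lactamase reporter under glucocorticoid response element) were pre-plated 4 h at 37 C, treated with compounds plus 5 nM dexamethasone (final) for 18 h, then read by LiveBLAzer B/G FRET fluorescence after 2 h.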

Measured: Potency

CCCCCCCCCCCCCCCC/C=C/C1CC(=O)OC1=O (centres undefined)
not listed: [18] | [19] | [20]
inactive: all other assays above

CC(C)CC(=O)N[C@H](C(=O)N[C@H](C(=O)N[C@@H](CC(C)C)[C@@H](O)CC(=O)N[C@@H](C)C(=O)N[C@@H](CC(C)C)[C@@H](O)CC(=O)O)C(C)C)C(C)C (Isovaleryl-VV[Sta]A[Sta]-OH)
not listed: [11] | [13] | [14] | [17] | [19] | [20]
inactive: all other assays above

Cc1cccc(N)n1
not listed: [14] | [17] | [19] | [20]
inactive: all other assays above

CC(C)(C)OC=O
not listed: [11] | [18]
inactive: all other assays above

NC(=O)CC[C@@H](N)C(=O)O
not listed: [1] | [15] | [20]
inactive: all other assays above

Cc1ccc(OC(=O)CC(C)C)cc1
not listed: [1] | [15] | [20]
inactive: all other assays above

CCN1CCN(C(=O)N[C@@H](C(=O)N[C@@H]2C(=O)N3[C@@H]2SC(C)(C)[C@H]3C(=O)O)c2ccccc2)C(=O)C1=O
not listed: [1] | [13] | [15] | [17] | [20]
inactive: all other assays above
